Records with an inconclusive call do not appear. Calls of active or inactive are those of the source. How the source made its calls, unless noted: active means hit-call score of the fitted dose curve at least 0.9, where 1 is the maximum; inactive means score below 0.9.

This note sets out measurements from PubChem BioAssay (EPA / NIEHS).

Assay [1] in a line: APR_HepG2_CellCycleArrest_1hr: Apredica 1-hour HepG2 Assay for Cell Cycle Arrest (AID 2282666). Conditions: high-content imaging, actives raise or lower the signal. An outline of the steps: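 HepG2 cells exposed for 1 h to 0.39–200 uM compound (0.5% DMSO). Fixed, Hoechst-stained nuclei imaged by ArrayScan; DNA content quantified by Cell Cycle analysis; bidirectional fit against DMSO.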

The nature of assay [2]: ACEA_ER_80hr: ACEA Biosciences xCELLigence Real-Time Cell Analysis on Estrogen Receptor Agonism for Proliferation (AID 2282667; active means hit-call score of the fitted dose curve at least 0.9, where 1 is the maximum). The conditions noted are these: T47D proliferation, impedance (xCELLigence), 80 h. The method, boiled down:
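Estrogen-driven proliferation is captured as electrode impedance in T47D cells 80 h after compound addition. Test articles ran at 8 concentrations, 1:4 dilutions from 100 uM final, in two replicate plates.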

Assay [3] can be described thus: APR_HepG2_MicrotubuleCSK_1hr: Apredica 1-hour HepG2 Assay for Microtubule CSK Stabilty (AID 2282669). Conditions: HepG2 microtubule cytoskeleton imaging, actives raise or lower the signal. An outline of the steps: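 HepG2 cells exposed 1 h to 0.39–200 uM compound (0.5% DMSO, duplicates), then formaldehyde-fixed, permeabilized and immunostained for alpha-tubulin with Hoechst nuclei. Imaged by ArrayScan high-content analysis; bidirectional fit versus DMSO.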

Assay [4] in a line: APR_HepG2_NuclearSize_1hr: Apredica 1-hour HepG2 Assay for Nuclear Size (AID 2282670). The conditions noted are these: high-content imaging, actives raise or lower the signal. The method, boiled down: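 HepG2 cells dosed 1 hr with 0.39–200 uM compound (0.5% DMSO), formaldehyde-fixed, Hoechst 33342-stained and imaged at 20x; nuclear diameter from nuclear stain, fitted bidirectionally against DMSO.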

Assay [5] can be described thus: APR_HepG2_MitoticArrest_1hr: Apredica 1-hour HepG2 Assay for Mitotic Arrest (AID 2282672). Conditions: high-content imaging, actives raise or lower the signal. An outline of the steps:
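HepG2 cells exposed 1 hr to compounds at 0.39–200 uM (0.5% v/v DMSO final), then fixed in 3.7% formaldehyde and immunostained for phospho-histone H3 with Hoechst 33342. Mitotic arrest scored by automated fluorescence imaging, fitted bidirectionally versus DMSO.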

Assay [6] can be described thus: APR_HepG2_P-H2AX_1hr: Apredica 1-hour HepG2 Assay for H2AX Phosphorylation (AID 2282673). Conditions: high-content imaging, actives raise or lower the signal. An outline of the steps: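 HepG2 dosed 1 hr at 0.39-200 uM (0.5% DMSO final), duplicate. Fixed in 3.7% formaldehyde, Triton permeabilized, immunostained for phospho-histone H2A.x (1:200) with Hoechst 33342; ArrayScan 20x imaging, bidirectional fit vs DMSO.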

The nature of assay [7]: APR_HepG2_MitoMass_1hr: Apredica 1-hour HepG2 Assay for Mitochondrial Mass (AID 2282674). Conditions: high-content imaging, actives raise or lower the signal. An outline of the steps: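 HepG2 cells dosed 1 hr with 0.39-200 uM compound (0.5% DMSO), duplicate wells. Mitochondria stained with 250 nM MitoTracker Red CMXRos for 30 min before formaldehyde fixation, imaged at 20x by ArrayScan; bidirectional fit versus DMSO.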

A short description of assay [8]: APR_HepG2_CellCycleArrest_24hr: Apredica 24-hour HepG2 Assay for Cell Cycle Arrest (AID 2282905).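 Further: cell cycle arrest scored as ratio of 2N to 4N nuclear DNA content.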 Conditions: imaging, actives raise or lower the signal. An outline of the steps: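 Compounds at 0.39–200 uM (0.5% DMSO) for 24 h, then fixed and Hoechst 33342 stained. Cell-cycle analysis of nuclear DNA content by high-content imaging, fitted bidirectionally versus DMSO.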

Assay [9] is described as follows: APR_HepG2_StressKinase_1hr: Apredica 1-hour HepG2 Assay for Stress Kinase (AID 2282906). Conditions: HepG2 stress kinase (phospho-c-Jun) imaging, actives raise or lower the signal. The method, boiled down:
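HepG2 cells dosed 0.39-200 uM (0.5% DMSO) for 1 h, then formaldehyde-fixed. Stress kinase read by phospho-c-Jun immunofluorescence using high-content imaging; bidirectional fit vs DMSO.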

Assay [10] can be described thus: APR_HepG2_NuclearSize_24hr: Apredica 24-hour HepG2 Assay for Nuclear Size (AID 2282907). Conditions: high-content imaging, actives raise or lower the signal. The method, boiled down:
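HepG2 cells exposed 24 h to compounds at 0.39–200 uM (0.5% DMSO), fixed, Hoechst 33342 stained and imaged at 20x; nuclear diameter measured by automated image analysis, fitted bidirectionally against DMSO controls.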

A short description of assay [11]: APR_HepG2_CellLoss_24hr: Apredica 24-hour HepG2 Assay for Cell Loss (AID 2282908).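 On AC50: fit in both directions so a hit may be cell loss or gain.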 The conditions noted are these: high-content imaging. The method, boiled down: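 HepG2 cells exposed 24 hr to 0.39–200 uM compound in duplicate at 0.5% v/v final DMSO. Cells fixed in 3.7% formaldehyde and Hoechst 33342-stained. Cell number came from nuclear imaging at 20x. Bidirectional fit versus DMSO.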

A short description of assay [12]: APR_HepG2_MicrotubuleCSK_24hr: Apredica 24-hour HepG2 Assay for Microtubule CSK Stabilty (AID 2282909). The conditions noted are these: HepG2 microtubule cytoskeleton imaging, actives raise or lower the signal. The method, boiled down: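 HepG2 cells were treated 24 hr with compound at 0.39–200 uM in duplicate (0.5% DMSO final), then fixed and permeabilized. Alpha-tubulin immunofluorescence was imaged by high-content microscopy, with bidirectional fitting against DMSO and taxol as positive control.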

Assay [13] in a line: APR_HepG2_MitoticArrest_24hr: Apredica 24-hour HepG2 Assay for Mitotic Arrest (AID 2282910). The conditions noted are these: high-content imaging, actives raise or lower the signal. An outline of the steps: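 HepG2 cells, 24 h exposure at 0.39-200 uM (10 concentrations, duplicate, 0.5% DMSO). Fixed, stained for phospho-histone H3 with Hoechst; imaged by high-content microscopy, bidirectional fit versus DMSO.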

A short description of assay [14]: APR_HepG2_MitoMembPot_24hr: Apredica 24-hour HepG2 Assay for Mitochondrial Membrane Potential (AID 2282911). The conditions noted are these: imaging, actives raise or lower the signal. The method, boiled down: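 Mitochondrial dye uptake (MitoTracker Red CMXRos, 250 nM, 30 min pre-fixation) in HepG2 after 24 hr compound exposure, 0.39–200 uM; ArrayScan images at 20x, activity fitted in both directions relative to DMSO.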

The nature of assay [15]: APR_HepG2_MitoMass_24hr: Apredica 24-hour HepG2 Assay for Mitochondrial Mass (AID 2282912). The conditions noted are these: high-content imaging, actives raise or lower the signal. An outline of the steps:
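HepG2 cells exposed 24 hr to 0.39–200 uM compound, 0.5% v/v DMSO, in duplicate. Stained before fixation with 250 nM MitoTracker Red CMXRos for 30 min, then imaged at 20x with Hoechst nuclei. Fitted in both directions against DMSO.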

Assay [16] can be described thus: APR_HepG2_CellCycleArrest_72hr: Apredica 72-hour HepG2 Assay for Cell Cycle Arrest (AID 2282914). The conditions noted are these: high-content imaging, actives raise or lower the signal. An outline of the steps:
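Using multiplexed high-content imaging, HepG2 nuclei stained with Hoechst 33342 (2 ug/mL) were analysed for DNA content after fixation and permeabilization. Treatment lasted 72 hr across 0.39–200 uM in duplicate with final DMSO 0.5% v/v; DMSO served as negative control.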

Assay [17] can be described thus: APR_HepG2_p53Act_1hr: Apredica 1-hour HepG2 Assay for p53 Activation (AID 2282671). The conditions noted are these: high-content imaging, actives raise or lower the signal. The method, boiled down: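 HepG2 cells treated 1 h with compound at 0.39–200 uM (10 concentrations, duplicate) in 0.5% DMSO. Formaldehyde-fixed, permeabilised cells immunostained for p53 with Hoechst 33342; high-content imaging, bidirectional fit versus DMSO.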

The nature of assay [18]: APR_HepG2_MitoMembPot_1hr: Apredica 1-hour HepG2 Assay for Mitochondrial Membrane Potential (AID 2282675). The conditions noted are these: imaging, actives raise or lower the signal. An outline of the steps:
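HepG2 cells dosed 1 hour with 0.39–200 uM compound in duplicate, 0.5% DMSO final. MitoTracker Red CMXRos (250 nM, 30 min) loaded before formaldehyde fixation; fluorescence quantified by high-content imaging, bidirectional fitting versus DMSO.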

Assay [19] can be described thus: APR_HepG2_p53Act_24hr: Apredica 24-hour HepG2 Assay for p53 Activation (AID 2282913).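 Further: p53 protein immunofluorescence averaged per cell in HepG2 with Hoechst nuclei.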 Conditions: high-content imaging, actives raise or lower the signal. An outline of the steps: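 Following 24 hr dosing of HepG2 at 0.39–200 uM, the cells undergo formaldehyde fixation, Triton permeabilization and multiplexed antibody labeling that includes p53 (Cy5). Signal from the imaging is referenced to DMSO solvent controls.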

For `COCc1cnc(C2=NC(C)(C(C)C)C(=O)N2)c(C(=O)O)c1` (configuration not stated), the molecule was called inactive in assay [1], in assay [2], in [3], in assay [4], in [5] and in assay [6]. The result in assay [7], in assay [8], in [9], in [10], in assay [11] and in [12] was inactive. For the same molecule, the result in assay [13], in assay [14], in assay [15] and in [16] was inactive.
`COCC(=O)N(c1c(C)cccc1C)C(C)C(=O)OC` (configuration not stated): the outcome in assay [1], in [2], in assay [3], in assay [17], in assay [6] and in [7] was inactive. Moreover, the call in [18], in [8], in assay [9], in assay [10], in [11] and in assay [12] was inactive. The call in assay [13], in [14], in [15] and in [19] was inactive.
Regarding `CNC(=O)Oc1cccc2ccccc12`, the call in assay [1], in [2], in [3], in [17], in assay [5] and in assay [7] was inactive. Also, the outcome in [18], in assay [8], in assay [9], in assay [10], in [12] and in assay [13] was inactive. In addition, the molecule was called inactive in [14], in assay [15], in assay [19] and in assay [16]. Also, the figures for the half-maximal activity concentration (AC50) in [6] and in assay [11] were 57.9 µM (active) and 50.5 µM (active), respectively.
On to `Nc1cnn(-c2ccccc2)c(=O)c1Cl`, for which the molecule was called inactive in assay [1], in assay [2], in [3], in [17], in assay [6] and in assay [7]. The call in [8], in assay [9], in [10], in assay [11], in assay [12] and in [13] was inactive. Further, the call in assay [14], in assay [15] and in [19] was inactive.
Take `CCSC(=O)N1CCCCCC1`: the molecule was classed as inactive in assay [1], in assay [2], in assay [3], in assay [17], in [5] and in assay [6]. Also, the result in assay [7], in assay [8], in [9], in [10], in [11] and in [12] was inactive. Also, the call in assay [13], in assay [14], in [15] and in assay [19] was inactive.
With `CC(C)N1C(=O)c2ccccc2NS1(=O)=O`, the AC50 in assay [1] was 59.2 nM (active). The molecule was called inactive in assay [2], in [3], in [17], in assay [6], in assay [7] and in [18]. Besides, the outcome in assay [8], in assay [9], in assay [10], in [11], in assay [12] and in assay [13] was inactive. Besides, the call in assay [14], in [15] and in [19] was inactive.
For `CN/C(=N\[N+](=O)[O-])NCc1cnc(Cl)s1`, the call in assay [1], in assay [2], in [3], in assay [4], in assay [17] and in [6] was inactive. In addition, the call in assay [7], in assay [18], in assay [8], in assay [9], in assay [10] and in [11] was inactive. Further, the result in assay [12], in [13], in [14], in assay [15] and in [19] was inactive.
For the molecule `CC(C)Oc1cccc(NC(=O)c2ccccc2C(F)(F)F)c1`, the result in assay [1], in assay [2], in [3], in assay [4], in assay [17] and in assay [5] was inactive. Further, the result in [6], in assay [7], in assay [8], in assay [9], in assay [10] and in [11] was inactive. The molecule was classed as inactive in [12], in assay [13], in [14], in assay [15], in assay [19] and in assay [16].
